KCNQ2 enhance: KCNQ2 (rat) channel potentiation. 0.54% of 310,000 active. B-score at 10 µM. AID 2239. CHO-K1 KCNQ2, FluxOR thallium flux fluorescence; stronger effect = higher value;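 active means fluorescence ratio B-score at least 3 SD of library B-scores, with initial fluorescence B-score within 3 of them, cut at about 5.3 in these data; same plate scores as AID 2156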;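 further: B-score of peak minus minimum over baseline fluorescence ratio after K+ and Tl+ stimulus; positive B-score means potentiation of KCNQ2 with more thallium influx and brighter signal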
Target sequence (O88943 whole entry, looked up): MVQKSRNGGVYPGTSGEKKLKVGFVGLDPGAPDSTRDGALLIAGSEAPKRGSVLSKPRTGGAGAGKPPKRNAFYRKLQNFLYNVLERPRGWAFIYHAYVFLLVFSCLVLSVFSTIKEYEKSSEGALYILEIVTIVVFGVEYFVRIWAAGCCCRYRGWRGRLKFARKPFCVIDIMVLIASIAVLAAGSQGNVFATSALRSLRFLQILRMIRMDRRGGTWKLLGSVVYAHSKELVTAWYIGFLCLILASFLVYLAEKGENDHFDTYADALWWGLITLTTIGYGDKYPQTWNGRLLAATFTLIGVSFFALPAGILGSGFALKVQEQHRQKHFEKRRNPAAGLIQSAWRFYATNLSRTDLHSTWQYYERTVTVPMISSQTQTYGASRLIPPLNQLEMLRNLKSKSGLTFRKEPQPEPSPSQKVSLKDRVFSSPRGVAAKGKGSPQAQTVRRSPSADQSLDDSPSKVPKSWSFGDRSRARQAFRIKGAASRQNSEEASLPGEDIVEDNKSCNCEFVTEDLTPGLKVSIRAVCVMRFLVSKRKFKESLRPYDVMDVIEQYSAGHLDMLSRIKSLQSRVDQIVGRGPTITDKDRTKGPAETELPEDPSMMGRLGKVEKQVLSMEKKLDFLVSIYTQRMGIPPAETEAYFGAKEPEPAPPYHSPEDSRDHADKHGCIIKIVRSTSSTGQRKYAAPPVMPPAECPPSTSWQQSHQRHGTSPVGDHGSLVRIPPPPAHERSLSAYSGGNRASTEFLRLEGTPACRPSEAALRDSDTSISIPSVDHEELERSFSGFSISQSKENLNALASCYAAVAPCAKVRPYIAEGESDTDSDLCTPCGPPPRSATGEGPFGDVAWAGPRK
KCNQ2 inh: KCNQ2 (rat) channel inhibition; B-score at 10 µM; CHO-K1 KCNQ2, FluxOR thallium flux, 20 min; stronger effect = lower value; 1.1% of 310,000 active;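 active means fluorescence ratio B-score at most minus 3 library SDs, with starting brightness B-score within 2 library SDs, cut at about -5.5 in these data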
* = called active by the depositor; i = inactive; · = no result given. Only some compounds are listed: those with a hit (about 1.6% of all), similar ones and a draw of the others.

SMILES	KCNQ2 enhance	KCNQ2 inh
CC(=O)Nc1ccc(S(=O)(=O)N(C)CC(=O)OCC(=O)N2CCCCCC2)cc1	1.1	i
Cc1ccccc1CNS(=O)(=O)c1csc(C(N)=O)c1	0.42	i
COC(=O)c1ccc(Oc2c(Cl)cccc2[N+](=O)[O-])cc1	·	i
CCC(C)NC(=O)C1CCN(S(=O)(=O)c2ccc(Br)s2)CC1 (stereo not drawn)	0.77	i
Cc1nc(N2CCN(Cc3ccc4c(c3)OCO4)CC2)c2cc(-c3ccccc3)sc2n1	-6.4	-6.4*
Cc1cc(C)nc(N=Nc2c(O)n(Cc3ccc(Cl)cc3)c3ccccc23)n1	-5.9	-5.9*
COc1ccc(Cl)cc1NC(=S)N(Cc1ccc(C(=O)O)cc1)Cc1ccc(OC)c(OC)c1	·	i
C=CCc1ccc(OCCCNC2CCCC2)c(OC)c1	·	i
C=CCN(c1nc(C)cc(OC)n1)S(=O)(=O)c1ccc(C)cc1	·	i
Cc1ccccc1CN1CCC(n2nccc2NC(=O)CCCc2ccccc2)CC1	0.07	i
N#Cc1c(-c2ccc(C(F)(F)F)cc2)cc(-c2ccccc2)[nH]c1=S	5.4*	i
Cc1ccc(C(=O)NC(C)C2CC3CCC2C3)c(C)c1 (stereo not drawn)	-7.7	-7.7*
O=C(O)c1ccccc1/C=N/Nc1nc(N2CCCCC2)nc(N2CCCCC2)n1	·	i
CCOP(=O)(c1ccccc1)c1nc(-c2ccccc2Cl)oc1N1CCCCC1 (stereo not drawn)	-5.6	-5.6*
Cc1cc(C)c2cc(C(=O)Nc3ccccc3)[nH]c2c1	0.67	i
O=C(CSc1nnc(COc2ccc(F)cc2)o1)N1c2ccccc2CCc2ccccc21	-6.6	-6.6*
N=c1c2c(-c3ccccc3)c(-c3ccccc3)n(Cc3ccco3)c2ncn1CCCN1CCOCC1	·	i
CC(C)CN(CC(C)C)C1=N/C(=C\c2ccco2)C(=O)N1c1ccccc1	-7.4	-7.4*
CSCC(=O)N1CCCC(N2CCN(c3cccc(C(F)(F)F)c3)CC2)C1 (stereo not drawn)	-6.8	-6.8*
CCOC(=O)c1c(-c2ccccc2)oc2ccc(OCC)cc12	·	i
COc1ccc(NC(=O)N(C2CCCCC2)C(C)c2cccnc2)c(OC)c1 (stereo not drawn)	·	i
Cc1ccc(C(=O)C(C)OC(=O)Cn2cnc3c2c(=O)n(C)c(=O)n3C)cc1 (stereo not drawn)	0.47	i
Cc1ccc(C)c2[nH]c(=O)c(C(c3nnnn3C3CCCC3)N3CCOCC3)cc12 (stereo not drawn)	-6.1	-6.1*
COc1cc(NS(=O)(=O)c2c(C)oc3c(F)c(F)c(F)c(F)c23)cc(OC)c1OC	-6.7	-6.7*
C/C(CC(=O)NC(C)(C)C)=N\NC(N)=S	·	i
SMILES	KCNQ2 enhance	KCNQ2 inh
CC1(c2cccc(Br)c2)NC(=O)N(CC(=O)Nc2ccc(F)cc2)C1=O (stereo not drawn)	·	i
CC(NC(=O)c1ccc2c(c1)OCO2)C(c1cccs1)N1CCN(c2ccccc2)CC1 (stereo not drawn)	·	i
CCNC(=S)Nc1scc(-c2ccccc2)c1C(=O)OCC	12*	i
Cc1ccccc1NC(=O)COc1ccccc1C	·	i
Cc1ccc(S(=O)(=O)Oc2ccc(/C=N/NC(=O)c3nn(C)cc3[N+](=O)[O-])cc2)cc1	0.17	i
CCc1nn(C(CC)C(=O)NCc2cccc(OC)c2OC)c(=O)c2cc3occc3n12 (stereo not drawn)	·	i
CCN(Cc1ccccc1)C(=O)c1ccc(C(=O)N(CC)Cc2ccccc2)cc1	·	i
O=[N+]([O-])c1ccc(-c2csc(N3CCc4ccccc4C3)n2)cc1	·	i
O=C(O)/C=C/c1ccc(S(=O)(=O)NCc2cccnc2)cc1	1.9	i
Cc1ccc(S(=O)(=O)N(CC(=O)N2CCC(C)CC2)c2cccc(C)c2)cc1	-6.2	-6.2*
Cc1noc(C)c1CSc1nc2ccccc2c(=O)n1-c1ccccc1	-7.1	-7.1*
CC(C)(C)OC(=O)CNC(=O)c1nc[nH]c1C(=O)N1CCNCC1	0.18	i
COc1ccc(C(CNC(=O)c2ccc3c(c2)C(=O)N(CCC(C)C)C3=O)N2CCOCC2)cc1 (stereo not drawn)	-5.8	-5.8*
COc1c(CC=C(C)C)cc(C2CC(=O)c3c(O)cc(O)cc3O2)c(CC=C(C)C)c1O (stereo not drawn)	-5.8	-5.8*
Nc1c2c(nc3ccc(Br)cc13)N(C1CCCCC1)CC2	-5.8	-5.8*
Cc1oc(-c2cccs2)nc1CN1CCC(CO)(CCOc2ccccc2)CC1	·	i
O=C(Cc1csc(NC(=O)c2ccc(F)cc2)n1)NO	-5.7	-5.7*
COc1ccc(S(=O)(=O)N2CCCC2)cc1C(C)C	-6.9	-6.9*
COc1ccccc1N1CCN(/N=C/c2cccc(OC)c2OC)CC1	-7.3	-7.3*
Clc1cccc(Cl)c1CNc1ccc(N2CCCC2)cc1	·	i
COC(=O)c1cccc(C#CC(NP(=O)(c2ccccc2)c2ccccc2)c2ccccc2)c1 (stereo not drawn)	-6.3	-6.3*
OC(CNCc1ccc(F)cc1)(c1ccc(F)cc1)c1ccc(F)cc1	·	i
COC(=O)c1cn(NC(=O)Cc2ccc(Cl)c(Cl)c2)c(=O)c2ccccc12	30*	i
C=CCN1C(=O)c2ccc(C(=O)N(C)CC(=O)Nc3ccccc3C(F)(F)F)cc2C1=O	1.8	i
CC(C)CC(C(=O)NC1CCCC1)N(Cc1cccs1)C(=O)c1snc(C(N)=O)c1N (stereo not drawn)	-5.7	-5.7*
SMILES	KCNQ2 enhance	KCNQ2 inh
CCN(CC)c1ccc(/C=N/N2CCN(Cc3ccccc3Cl)CC2)c(O)c1	·	i
COc1ccc2nc(/N=C\N(C)C)sc2c1	·	i
O=C(Nc1cccc(NC(=O)c2ccco2)c1)c1cccc(Br)c1	1.4	i
CCOC(=O)c1c(C)oc2ccc(O)c(CN(C)C)c12	0.06	i
COc1ccc(CCNC(=O)C/C(C)=N/NC(=O)c2ccc([N+](=O)[O-])cc2Cl)cc1OC	0.22	i
O=C(COc1cccc2ccccc12)NNC(=O)c1cccs1	·	i
CC1CCCC(NC(=O)COC(=O)Cc2ccsc2)C1C (stereo not drawn)	0.81	i
CN(C)S(=O)(=O)c1cc(NC(=O)c2cc(=O)[nH]c3ccccc23)ccc1Cl	·	i
O=C(CCc1ccccc1)NNC(=O)Nc1ccc(F)c(Cl)c1	0.95	i
COc1ccc(N(C(=O)/C=C/c2ccccc2)C2=CC3CCC(C2)N3C)cc1 (stereo not drawn)	0.69	i
CCN(CC)S(=O)(=O)c1cccc(C(=O)OCC(=O)Nc2ccccc2OC(F)F)c1	0.51	i
C=CCn1c(C)cc(C(=O)COC(=O)[C@@H](NC(=O)c2ccccc2Cl)C(C)C)c1C	-7.5	-7.5*
Cc1cccc(C(=O)OCc2cncs2)c1	·	i
Cc1ccc(S(=O)(=O)NCC(C)n2nc(C)cc2C)cc1 (stereo not drawn)	2.7	i
COc1cccc(NC(=O)CSc2nc3c(sc4ccccc43)c(=O)n2CCCN2CCCC2)c1	-6.7	-6.7*
C=C[C@@]1(C)CC(=O)[C@]2(O)[C@@]3(C)[C@@H](O)CCC(C)(C)[C@@H]3[C@H](OC(C)=O)[C@H](O)[C@@]2(C)O1	5.1	i
O=c1c2c3nc4ccccc4nc3n(/N=C/c3ccco3)c2ncn1CCC1=CCCCC1	-6.6	-6.6*
COCCn1c(SCC(=O)N2CC(=O)Nc3ccccc32)nc2ccccc21	·	i
Cc1ccc(C(=O)Oc2cc(C)n(C)c(=O)c2)cc1	·	i
Cc1cc(Cl)ccc1OCC(=O)NCCC(=O)O	1	i

Screening results deposited in PubChem BioAssay by Johns Hopkins Ion Channel Center.
